# Screening results deposited in PubChem BioAssay by several laboratories.
# This is a sample that favours compounds with a hit; in the whole collection about 8.7% have one here.
# Cav3 T inh: Cav3.2 calcium influx blockers – cell-based, Fluo-4 calcium fluorescence, FDSS, MLSMR library, primary screen; B-score at 10 µM; AID 449739, 2010; Cav3.2-expressing cells; stronger effect = lower value; 100,000 tested, 4% active;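 active means single-dose well whose peak fluorescence ratio is a statistical outlier from its plate by either plate-standardised score or position-corrected B-score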
# TNAP act DEA: human TNAP enzyme activators, primary screen, biochemical, luminescent, intermediate phosphate acceptor level; purified TNAP, CDP-star luminescence, 100 mM DEA, 30 min; stronger effect = higher value; scale: 0 levamisole-inhibited, 1 vehicle-only enzyme; 64,000 tested, under 10 active; AID 813, 2007; activation factor at 20 µM;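 active means activation factor of at least 2 at 20 µM, relative to controls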
# Target sequence (P05186 whole entry, looked up): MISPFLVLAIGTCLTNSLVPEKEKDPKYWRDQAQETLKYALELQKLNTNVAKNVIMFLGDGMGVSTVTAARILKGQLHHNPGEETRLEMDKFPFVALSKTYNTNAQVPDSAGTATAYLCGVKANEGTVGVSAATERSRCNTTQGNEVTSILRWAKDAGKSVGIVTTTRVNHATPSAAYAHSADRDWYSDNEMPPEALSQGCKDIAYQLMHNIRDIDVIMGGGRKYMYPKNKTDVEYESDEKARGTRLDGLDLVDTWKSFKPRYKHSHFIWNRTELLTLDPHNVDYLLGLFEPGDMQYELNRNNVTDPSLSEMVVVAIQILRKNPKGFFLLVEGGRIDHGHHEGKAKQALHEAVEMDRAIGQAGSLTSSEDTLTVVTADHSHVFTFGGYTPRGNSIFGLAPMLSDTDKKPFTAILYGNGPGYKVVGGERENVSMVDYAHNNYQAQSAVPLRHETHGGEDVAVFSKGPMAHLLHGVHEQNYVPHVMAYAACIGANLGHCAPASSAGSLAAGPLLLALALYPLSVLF
# Smad3 inh: Smad3/FoxH1 peptide binding inhibitors, primary screen, biochemical, TR-FRET; Mothers against decapentaplegic homolog 3 (Homo sapiens), P84022; TR-FRET Smad3/Dy647-FoxH1 peptide binding, europium anti-His; inhibition, % at 25 µM; 88,000 tested, 0.29% active;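 active means compounds that reduce the energy-transfer binding signal between the protein and its labelled peptide by more than half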;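 further: 0% = Smad3 plus labelled peptide maximal FRET and 100% = peptide-only background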
# hDAT+cocaine: changed hDAT dopamine uptake under cocaine IC80, either direction, primary screen, cocaine antagonist project, cell-based, LLC-PK1 hDAT, [14C]-dopamine uptake, MLSMR. Sodium-dependent dopamine transporter (Homo sapiens), Q01959. LLC-PK1 hDAT cells, [14C]-dopamine uptake with cocaine IC80; actives deviate in either direction. B-score at 10 µM. 110,000 tested, 1.3% active. AID 449768, 2010;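 active means Z score or B-score, a plate-position-corrected score, falls beyond the plate's 99.7% confidence bounds, in either direction; inactive means both scores lie inside the 99.7% bounds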;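 further: scored against the spread of the other compound wells on the same plate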
# PostGolgi yeast: phenotypic screen on post-Golgi transport, primary screen | post-Golgi transport phenotypic cell assay | inhibition, % at 10 µM | 98,000 tested, 0.9% active | AID 739, 2007;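 further: yeast cells grown in 1536-well plates; yeast grown about 18 h at 30C before absorbance read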
# PostGolgi ctrl: growth inhibition of yeast control strain, primary screen, counter-screen for post-Golgi transport modulator project | inhibition, % at 10 µM | 98,000 tested, 5% active | efflux-deficient yeast background strain, growth absorbance A615, 16 h
# Numbers without * were called inactive; . = not tested or not shown. Unless noted, no stated cut-off is given here; in the data, active means inhibition above about 30%; inactive means the rest.
SMILES,Cav3 T inh,TNAP act DEA,Smad3 inh,hDAT+cocaine,PostGolgi yeast,PostGolgi ctrl
CN1CCN(C(=O)NC2CCCN2S(=O)(=O)c2ccc(Cl)cc2)CC1 (configuration not stated),.,0.9,3,0.11,1,9
C[N+]1=C2CCCCCN2C(O)(c2ccccc2)C1 (configuration not stated),1.1,0.9,10,0.19,-2,-2
COc1ccc(-c2nc(NC(=O)C3CCN(c4nc5ccccc5o4)CC3)sc2C)cc1,-2.6,1,3,0.9,0,22
CC(=O)Nc1cccc(Oc2nc(C)cc(C)c2C#N)c1,0.33,0.9,0,0.98,-5,32*
O=C(CSc1nc2ccccc2s1)CSc1nc2ccccc2s1,-0.062,.,14,-0.89,-4,3
CCc1ccc(NC(=O)CSc2nc3cc(C(=O)OC)ccc3c(=O)n2Cc2ccco2)cc1,-0.086,0.9,4,0.1,-8,-2
CCCCCOc1ccc(CN2CCOCC2)cc1Cl,.,0.9,-2,0.83,95*,55*
CCOC(=O)c1c(C)[nH]c(C)c1C(=O)CSc1nnc(-c2ccco2)n1Cc1ccccc1,-2,1,-3,1.2,1,4
COc1ccc(-c2ncc3ccccn23)cc1OC,0.15,.,5,1.4,23,13
CCOC(=O)C1CN(S(=O)(=O)c2ccc(OC)cc2)c2cc(S(=O)(=O)CC)ccc2O1 (configuration not stated),1.3,.,.,-7.9*,-10,25
CC1CC(C)CN(CCOc2ccc(Cl)cc2Cl)C1 (configuration not stated),-0.77,.,-3,-8.3*,89*,29
COc1ccc(C2C(C(=O)c3ccco3)=C(O)C(=O)N2Cc2cccnc2)cc1OC (configuration not stated),0.26,1,8,-0.83,6,34*
CCN1CCN(Cc2nc3c(c(=O)[nH]c(=O)n3C)n2Cc2ccccc2Cl)CC1,0.33,0.8,-3,0.55,.,.
COc1ccccc1OCCSc1nnnn1-c1ccc(C)cc1,-5*,1,7,-0.46,2,16
Cc1cc(=O)oc(C)c1C(=O)N1CCc2c([nH]c3ccccc23)C1C(C)C (configuration not stated),0.0088,1,7,0.94,-1,1
COc1ccc(-c2cc(C(F)(F)F)nc(N3CCOCC3)n2)cc1,-0.79,.,-9,-0.076,-3,19
Cc1ccc(NC(=O)N(CCCN2CCOCC2)Cc2cc3cc4c(cc3[nH]c2=O)OCO4)cc1,.,0.9,.,.,18,13
Cc1nnc(-c2cccc(Br)c2)c2cn(-c3ccccc3)nc12,0.75,.,.,0.46,94*,21
CN(C)S(=O)(=O)Oc1ccsc1C(=O)Nc1cccc(Cl)c1Cl,-2,.,.,1.7,-10,32*
Cc1cc(C(=O)N[C@@H](c2ccccc2)[C@]2(C)C[C@H]2[C@@H](C)C(=O)Nc2ccc3ccccc3c2)no1,-4.6*,.,.,1.8,.,.
O=C(NC1CC2CCCC(C1)N2C(=O)Nc1ccc(Cl)c(C(F)(F)F)c1)C1CC1 (configuration not stated),-5.7*,.,-1,-0.017,-5,15
CS(=O)(=O)N(CCc1ccccc1)CC(=O)N1CCCCC1,-0.11,0.9,-23,1.8,-2,-7
CS(=O)(=O)N(CC(=O)Nc1ccccc1Sc1ccccc1)c1cccc(Br)c1,-0.67,.,.,-0.035,9,41*
Cc1ccc2nc(SCC(=O)c3ccc(Cl)s3)[nH]c2c1,-4,.,4,-0.18,0,19
O=C(Nc1ccc2oc(=O)ccc2c1)c1cccnc1Cl,-0.041,.,8,0.013,32*,2
SMILES,Cav3 T inh,TNAP act DEA,Smad3 inh,hDAT+cocaine,PostGolgi yeast,PostGolgi ctrl
CC1CCCN(S(=O)(=O)c2ccc(S(=O)(=O)N3CCCN(Cc4ccccc4)C3)cc2)C1 (configuration not stated),-0.084,0.9,9,-0.52,.,.
CC(=O)c1c(C)[nH]c(C(=O)CSc2nc3ccc(C)cc3[nH]2)c1C,-0.035,.,-9,1.3,8,35*
CC(=O)c1c(C)n(-c2ccccc2)c2ccc(O)cc12,-0.079,0.9,5,-0.81,-8,7
CC1(C)Cc2nc3sc4c(=O)n(CC(=O)NCc5ccccc5)cnc4c3cc2CO1,0.31,.,.,-2.9*,-24,13
N#CC(c1cccc(C(F)(F)F)c1)(c1ncc(C(F)(F)F)cc1Cl)N1CCOCC1 (configuration not stated),-4.3*,.,.,0.75,-1,19
Cc1nnc(-c2cccc(Br)c2)c2cn(-c3ccc(Br)cc3)nc12,0.27,.,.,0.92,64*,49*
CCCOc1ccc(C(CC(=O)O)NC(=O)C23CC4CC(CC(C4)C2)C3)cc1 (configuration not stated),-0.45,.,3,-0.27,-1,2
O=C(CSc1nc(-c2ccccc2)cc(=O)[nH]1)Nc1ccccn1,0.035,0.9,13,0.6,3,8
CNc1cnn(-c2ccccc2)c(=O)c1Cl,0.35,.,.,-0.73,4,-8
COc1ccc(-c2cc(NCc3ccccn3)n3ncnc3n2)cc1,.,2*,3,.,18,14
Cn1c(N)c(C#N)c2c(c1=S)CSC(C)(C)C2,-1.5,0.9,11,-7.8*,2,-9
COc1cccc(Cn2cnc3c(NS(=O)(=O)c4ccc(Cl)cc4Cl)c(C)c(C)cc32)c1,-3.5*,.,.,-0.054,-11,28
Cc1ccccc1C(=O)NC(=S)Nc1sc2c(c1C#N)CCC(C)C2 (configuration not stated),-0.66,.,.,0.029,2,7
Cc1ccnc(NS(=O)(=O)c2ccc(NS(=O)(=O)Cc3ccccc3)cc2)n1,0.63,1.1,.,0.042,-3,3
CCCC(=O)Nc1ccc(NC(=O)c2ccccc2Cl)nc1,0.13,1,-1,-0.19,-2,-1
COCCCNc1c2c3c(cccc3[nH]c1=O)C(=O)c1ccccc1-2,-12*,0.9,-4,1.2,0,19
COC(=O)c1sc2nc(-c3ccccc3)c3c(c2c1N)CCCC3,0.031,.,.,-1.1,2,5
O=C(Nc1nc2ccccc2n1CCOc1ccccc1)c1ccco1,.,0.9,1,2.3*,-7,7
CCCCCn1nc(-c2ccccc2)c2nc3ccccc3nc21,-7.3*,.,5,0.22,-4,4
O=C1c2[nH]nc(-c3ccccc3O)c2C(c2cccc(O)c2)N1Cc1ccco1 (configuration not stated),-5*,.,-11,2.1,6,15
CCOC(=O)N1CCN(C(=O)c2oc3ccc(S(=O)(=O)N4CCCCCC4)cc3c2C)CC1,2,0.9,-2,-8.1*,-3,12
COc1ccc(C(CNC(=O)C2CC(=O)N(Cc3ccc(C)cc3)C2)N(C)C)cc1 (configuration not stated),1.3,0.9,-3,-0.53,1,-2
Cc1cc(N2CCCC2)nc(SCC(=O)c2ccccc2)n1,-0.13,.,-9,-0.93,.,.
CC(N=C1NS(=O)(=O)c2ccccc21)c1ccccc1 (configuration not stated),-0.62,1,3,0.014,16,7
COCCn1c(SCC(=O)NC(=O)NC(C)C)nc2ccccc21,0.094,.,0,0.26,8,17
COC(=O)c1ccccc1NC(=O)C1CCN(S(C)(=O)=O)CC1,-0.046,0.9,-12,-0.48,11,13
O=C1NCCCC1C(=O)Nc1ccccc1C(F)(F)F (configuration not stated),-0.064,.,-4,-0.3,-7,3
